The campaign covered roughly 5,700 compounds. About 85 (1%) were called active. No stated cut-off is given here; in the data, active means p53-positive nuclei above about 36% (passing the limit was not always enough); inactive means the rest. Shown is part of a subset that was picked to be rich in actives.
What was measured:
[1] = p53 stabilisation in HPV-positive human cells, imaging, p53-positive nuclei imaging, 24 h, 48 h (AID 1508601); conditions: 24/48 h
[2] = target: Cellular tumor antigen p53 (Homo sapiens) (UniProt P04637); experiment: as above; conditions: 24/48 h, stronger effect = higher value
[3] = measured here: cell number at 24 h, concentration not given here
[4] = measured here: cell number at 48 h, concentration not given here
[5] = measured here: p53 positive nuclei at 24 h, concentration not given here
[6] = measured here: cell number at 24 h, Library stock concentration: 3.33 mM
[7] = measured here: cell number at 24 h, Library stock concentration: 10 mM
[8] = measured here: cell number at 48 h, Library stock concentration: 3.33 mM
[9] = measured here: cell number at 48 h, Library stock concentration: 10 mM
[10] = Library stock concentration: 3.33 mM
[11] = Library stock concentration: 10 mM
[12] = measured here: p53 positive nuclei at 24 h, Library stock concentration: 3.33 mM
[13] = measured here: p53 positive nuclei at 24 h, Library stock concentration: 10 mM
[14] = measured here: cell number at 24 h, Library stock concentration: 80 uM
[15] = measured here: cell number at 24 h, Library stock concentration: 400 uM
[16] = measured here: cell number at 24 h, Library stock concentration: 2 mM
[17] = measured here: cell number at 48 h, Library stock concentration: 80 uM
[18] = measured here: cell number at 48 h, Library stock concentration: 400 uM
[19] = measured here: cell number at 48 h, Library stock concentration: 2 mM
[20] = Library stock concentration: 80 uM
[21] = Library stock concentration: 400 uM
[22] = Library stock concentration: 2 mM
[23] = measured here: p53 positive nuclei at 24 h, Library stock concentration: 80 uM
[24] = measured here: p53 positive nuclei at 24 h, Library stock concentration: 400 uM
[25] = measured here: p53 positive nuclei at 24 h, Library stock concentration: 2 mM

Sequence of Cellular tumor antigen p53 (Homo sapiens) (P04637 whole entry, looked up): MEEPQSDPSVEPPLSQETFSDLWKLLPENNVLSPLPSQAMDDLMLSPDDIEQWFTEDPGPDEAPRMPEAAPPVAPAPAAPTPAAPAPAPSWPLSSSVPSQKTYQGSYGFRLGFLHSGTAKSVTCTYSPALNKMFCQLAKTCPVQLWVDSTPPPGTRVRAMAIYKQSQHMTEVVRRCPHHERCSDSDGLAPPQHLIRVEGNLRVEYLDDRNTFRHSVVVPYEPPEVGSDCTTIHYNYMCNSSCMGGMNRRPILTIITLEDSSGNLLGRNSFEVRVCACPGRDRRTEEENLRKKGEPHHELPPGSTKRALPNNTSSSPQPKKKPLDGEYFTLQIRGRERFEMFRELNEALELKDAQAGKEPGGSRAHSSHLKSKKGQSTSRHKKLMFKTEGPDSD

COc1ccc(F)cc1-c1cnn(CC(=O)Nc2cc(C)nn2C)c1
nuclei count, normalised [1, 3]: 95.8%
nuclei count, normalised [1, 4]: 92.9%
p53-positive nuclei, normalised ([2]; concentration not given here): 0.158% (inactive)
p53-positive nuclei, normalised [2, 5]: -0.0647%

CCCCC/C=C/C/C=C/CCCCCCCC(=O)O
nuclei count, normalised [1, 3]: 108%
nuclei count, normalised [1, 4]: 108%
p53-positive nuclei, normalised ([2]; concentration not given here): -0.00219% (inactive)
p53-positive nuclei, normalised [2, 5]: -0.0851%

Cc1cc(OCc2nnc(SC3CCCC3)n2-c2cccnc2)ccc1-c1ccc(S(C)(=O)=O)cc1
nuclei count, normalised ([1]; measured here: cell number at 24 h, Library stock concentration: 46 uM): 107%
nuclei count, normalised ([1]; measured here: cell number at 24 h, Library stock concentration: 278 uM): 112%
nuclei count, normalised ([1]; measured here: cell number at 24 h, Library stock concentration: 1.67 mM): 74.2%
nuclei count, normalised [1, 6]: 78.3%
nuclei count, normalised [1, 7]: 53.9%
nuclei count, normalised ([1]; measured here: cell number at 48 h, Library stock concentration: 46 uM): 114%
nuclei count, normalised ([1]; measured here: cell number at 48 h, Library stock concentration: 278 uM): 110%
nuclei count, normalised ([1]; measured here: cell number at 48 h, Library stock concentration: 1.67 mM): 69.2%
nuclei count, normalised [1, 8]: 66.8%
nuclei count, normalised [1, 9]: 36.2%
p53-positive nuclei, normalised ([2]; Library stock concentration: 46 uM): -0.268% (inactive)
p53-positive nuclei, normalised ([2]; Library stock concentration: 278 uM): -0.012% (inactive)
p53-positive nuclei, normalised ([2]; Library stock concentration: 1.67 mM): 2.41% (inactive)
p53-positive nuclei, normalised [2, 10]: 3.08% (inactive)
p53-positive nuclei, normalised [2, 11]: 57.1% (active)
p53-positive nuclei, normalised ([2]; measured here: p53 positive nuclei at 24 h, Library stock concentration: 46 uM): -0.152%
p53-positive nuclei, normalised ([2]; measured here: p53 positive nuclei at 24 h, Library stock concentration: 278 uM): -0.153%
p53-positive nuclei, normalised ([2]; measured here: p53 positive nuclei at 24 h, Library stock concentration: 1.67 mM): 1.05%
p53-positive nuclei, normalised [2, 12]: 0.345%
p53-positive nuclei, normalised [2, 13]: 46.4%

CC(NC(=O)c1cc(Cl)ccc1Oc1ccc(F)cc1)c1ccc(C(=O)O)cc1 (configuration not stated)
nuclei count, normalised [1, 14]: 115%
nuclei count, normalised [1, 15]: 119%
nuclei count, normalised [1, 16]: 117%
nuclei count, normalised [1, 7]: 107%
nuclei count, normalised [1, 17]: 117%
nuclei count, normalised [1, 18]: 115%
nuclei count, normalised [1, 19]: 114%
nuclei count, normalised [1, 9]: 108%
p53-positive nuclei, normalised [2, 20]: 0.0152% (inactive)
p53-positive nuclei, normalised [2, 21]: -0.136% (inactive)
p53-positive nuclei, normalised [2, 22]: -0.0948% (inactive)
p53-positive nuclei, normalised [2, 11]: -0.00827% (inactive)
p53-positive nuclei, normalised [2, 23]: -0.00172%
p53-positive nuclei, normalised [2, 24]: -0.0227%
p53-positive nuclei, normalised [2, 25]: -0.0802%
p53-positive nuclei, normalised [2, 13]: -0.136%

O=C1OC[C@@H](Cc2cccc(O)c2)[C@@H]1Cc1cccc(O)c1
nuclei count, normalised [1, 3]: 111%
nuclei count, normalised [1, 4]: 114%
p53-positive nuclei, normalised ([2]; concentration not given here): -0.147% (inactive)
p53-positive nuclei, normalised [2, 5]: -0.118%

COC1C[C@H]2CCC(C)[C@@](O)(O2)C(=O)C(=O)N2CCCC[C@H]2C(=O)OC(C(C)CC2CCC(OP(C)(C)=O)C(OC)C2)CC(=O)C(C)C=C(C)C(O)C(OC)C(=O)C(C)CC(C)C=CC=CC=C1C (some centres not stated)
nuclei count, normalised [1, 6]: 108%
nuclei count, normalised [1, 8]: 105%
p53-positive nuclei, normalised [2, 10]: -0.656% (inactive)
p53-positive nuclei, normalised [2, 12]: -0.202%

Cc1c(CN2CCN(C(=O)C(C)O)CC2)sc2c(N3CCOCC3)nc(-c3cnc(N)nc3)nc12 (configuration not stated)
nuclei count, normalised [1, 14]: 107%
nuclei count, normalised [1, 15]: 110%
nuclei count, normalised [1, 16]: 89.3%
nuclei count, normalised [1, 6]: 82.6%
nuclei count, normalised [1, 7]: 84.4%
nuclei count, normalised [1, 17]: 113%
nuclei count, normalised [1, 18]: 112%
nuclei count, normalised [1, 19]: 89%
nuclei count, normalised [1, 8]: 84%
nuclei count, normalised [1, 9]: 88.2%
p53-positive nuclei, normalised [2, 20]: 0.00265% (inactive)
p53-positive nuclei, normalised [2, 21]: -0.106% (inactive)
p53-positive nuclei, normalised [2, 22]: -0.151% (inactive)
p53-positive nuclei, normalised [2, 10]: -0.349% (inactive)
p53-positive nuclei, normalised [2, 11]: -0.157% (inactive)
p53-positive nuclei, normalised [2, 23]: 0.036%
p53-positive nuclei, normalised [2, 24]: -0.106%
p53-positive nuclei, normalised [2, 25]: -0.151%
p53-positive nuclei, normalised [2, 12]: -0.356%
p53-positive nuclei, normalised [2, 13]: -0.0302%

COc1ccc(-c2nc(N3CCOCC3)c3sc(CN(C)c4ncc(C(=O)NO)cn4)cc3n2)cn1
nuclei count, normalised [1, 14]: 47.5%
nuclei count, normalised [1, 15]: 43.3%
nuclei count, normalised [1, 16]: 39.6%
nuclei count, normalised [1, 6]: 33.2%
nuclei count, normalised [1, 7]: 31.5%
nuclei count, normalised [1, 17]: 22.9%
nuclei count, normalised [1, 18]: 21.1%
nuclei count, normalised [1, 19]: 24.2%
nuclei count, normalised [1, 8]: 21.9%
nuclei count, normalised [1, 9]: 19%
p53-positive nuclei, normalised [2, 20]: 96.8% (active)
p53-positive nuclei, normalised [2, 21]: 94.6% (active)
p53-positive nuclei, normalised [2, 22]: 98.6% (active)
p53-positive nuclei, normalised [2, 10]: 65.1% (active)
p53-positive nuclei, normalised [2, 11]: 81.6% (active)
p53-positive nuclei, normalised [2, 23]: 77.1%
p53-positive nuclei, normalised [2, 24]: 75.3%
p53-positive nuclei, normalised [2, 25]: 81.2%
p53-positive nuclei, normalised [2, 12]: 43.2%
p53-positive nuclei, normalised [2, 13]: 59%

Reference: PubChem BioAssay AID1508601 (ICCB-Longwood Screening Facility, Harvard Medical School, 2020)
